Measured values published in PubChem BioAssay.
Activity calls are given as the source filed them.

Tests used:
[1] = test system: PRMT1 (protein arginine N-methyltransferase 1); test: small molecules binding arginine methyltransferase PRMT1 – biochemical, small-molecule microarray, 635 nm fluorescence, primary screen (AID 1088); conditions: higher = more signal;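 also: binding of Prmt1 protein to compounds spotted on small-molecule microarray slides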
[2] = growth effects on S. cerevisiae YJM789 – YJM789 clinical isolate, OD600, 24 h, basal, primary screen (AID 1089); conditions: higher = more signal, called active from +8 up or from −8 down;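 also: growth of clinical yeast isolate S. cerevisiae YJM 789 seeded 1000 cells per well; test concentration not given here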
[3] = S. pombe growth modifiers, basal conditions – strain 972, OD600, 24 h, no modulator, primary screen (AID 1090);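 also: basal condition with compound alone and no growth modifier present; test concentration not given here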; conditions: S. pombe 972 growth, higher = more signal, called active from +8 up or from −8 down
[4] = budding yeast growth modifiers under rapamycin – strain BY4716, OD600, 96 h, primary screen (AID 1091); also: test concentration not given here; conditions: S. cerevisiae BY4716 + rapamycin, higher = more signal, called active from +8 up or from −8 down
[5] = biological target: Torsin-1A-interacting protein 2 (Homo sapiens) (UniProt Q8NFQ8); test: small molecules binding lysate-expressed LULL1 – cell lysate, human LULL1 lysate, 635/667 nm fluorescence, primary screen (AID 1092); conditions: small-molecule microarray, hLULL1 lysate binding, 635 nm fluorescence; higher = more signal;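 also: probe is lysate of COS7 cells overexpressing human LULL1; score merges per-feature 667 nm fluorescence with signal-to-noise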
Chain of Torsin-1A-interacting protein 2 (Homo sapiens) (Q8NFQ8 whole entry, looked up): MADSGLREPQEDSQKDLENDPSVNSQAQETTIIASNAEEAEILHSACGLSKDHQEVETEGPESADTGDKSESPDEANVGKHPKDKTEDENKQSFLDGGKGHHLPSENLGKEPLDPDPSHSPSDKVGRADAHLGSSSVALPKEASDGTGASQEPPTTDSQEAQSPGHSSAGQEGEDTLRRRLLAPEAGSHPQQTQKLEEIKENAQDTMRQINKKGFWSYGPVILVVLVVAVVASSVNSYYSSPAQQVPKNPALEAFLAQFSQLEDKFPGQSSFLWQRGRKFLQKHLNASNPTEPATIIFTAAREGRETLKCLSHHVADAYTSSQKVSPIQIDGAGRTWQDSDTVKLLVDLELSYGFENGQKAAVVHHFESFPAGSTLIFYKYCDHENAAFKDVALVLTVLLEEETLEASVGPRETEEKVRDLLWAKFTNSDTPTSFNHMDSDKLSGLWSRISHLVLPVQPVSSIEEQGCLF

[6] = optical density change of DRC41 E. coli – strain DRC41, OD650, 24 h, E. coli filamentation project, primary screen (AID 1093);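 also: MC1000 strain lacking acrAB efflux and sulA so SOS filamentation is blocked; test concentration not given here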; conditions: E. coli DRC41 growth, higher = more signal, called active from +8 up or from −8 down
[7] = probe aLefty2 binding to arrayed compounds – biochemical, biotinylated probe, 635/667 nm fluorescence, primary screen (AID 1094); conditions: small-molecule microarray, higher = more signal;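 also: score merges spot fluorescence near 667 nm with spot signal-to-noise ratio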
[8] = test system: Noggin (protein binding on small-molecule microarray); test: small molecules binding Noggin protein – biochemical, 635/667 nm fluorescence, primary screen (AID 1095); conditions: 635 nm fluorescence, higher = more signal;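 also: score merges 667 nm feature fluorescence with signal to noise over triplicate slides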
[9] = biological target: Neurogenic locus notch homolog protein 3 (Homo sapiens) (UniProt Q9UM47); test: small molecules binding NOTCH3 protein – biochemical, 635/667 nm fluorescence, primary screen (AID 1096); conditions: small-molecule microarray, 635 nm fluorescence, higher = more signal
Chain of Neurogenic locus notch homolog protein 3 (Homo sapiens) (Q9UM47 whole entry, looked up): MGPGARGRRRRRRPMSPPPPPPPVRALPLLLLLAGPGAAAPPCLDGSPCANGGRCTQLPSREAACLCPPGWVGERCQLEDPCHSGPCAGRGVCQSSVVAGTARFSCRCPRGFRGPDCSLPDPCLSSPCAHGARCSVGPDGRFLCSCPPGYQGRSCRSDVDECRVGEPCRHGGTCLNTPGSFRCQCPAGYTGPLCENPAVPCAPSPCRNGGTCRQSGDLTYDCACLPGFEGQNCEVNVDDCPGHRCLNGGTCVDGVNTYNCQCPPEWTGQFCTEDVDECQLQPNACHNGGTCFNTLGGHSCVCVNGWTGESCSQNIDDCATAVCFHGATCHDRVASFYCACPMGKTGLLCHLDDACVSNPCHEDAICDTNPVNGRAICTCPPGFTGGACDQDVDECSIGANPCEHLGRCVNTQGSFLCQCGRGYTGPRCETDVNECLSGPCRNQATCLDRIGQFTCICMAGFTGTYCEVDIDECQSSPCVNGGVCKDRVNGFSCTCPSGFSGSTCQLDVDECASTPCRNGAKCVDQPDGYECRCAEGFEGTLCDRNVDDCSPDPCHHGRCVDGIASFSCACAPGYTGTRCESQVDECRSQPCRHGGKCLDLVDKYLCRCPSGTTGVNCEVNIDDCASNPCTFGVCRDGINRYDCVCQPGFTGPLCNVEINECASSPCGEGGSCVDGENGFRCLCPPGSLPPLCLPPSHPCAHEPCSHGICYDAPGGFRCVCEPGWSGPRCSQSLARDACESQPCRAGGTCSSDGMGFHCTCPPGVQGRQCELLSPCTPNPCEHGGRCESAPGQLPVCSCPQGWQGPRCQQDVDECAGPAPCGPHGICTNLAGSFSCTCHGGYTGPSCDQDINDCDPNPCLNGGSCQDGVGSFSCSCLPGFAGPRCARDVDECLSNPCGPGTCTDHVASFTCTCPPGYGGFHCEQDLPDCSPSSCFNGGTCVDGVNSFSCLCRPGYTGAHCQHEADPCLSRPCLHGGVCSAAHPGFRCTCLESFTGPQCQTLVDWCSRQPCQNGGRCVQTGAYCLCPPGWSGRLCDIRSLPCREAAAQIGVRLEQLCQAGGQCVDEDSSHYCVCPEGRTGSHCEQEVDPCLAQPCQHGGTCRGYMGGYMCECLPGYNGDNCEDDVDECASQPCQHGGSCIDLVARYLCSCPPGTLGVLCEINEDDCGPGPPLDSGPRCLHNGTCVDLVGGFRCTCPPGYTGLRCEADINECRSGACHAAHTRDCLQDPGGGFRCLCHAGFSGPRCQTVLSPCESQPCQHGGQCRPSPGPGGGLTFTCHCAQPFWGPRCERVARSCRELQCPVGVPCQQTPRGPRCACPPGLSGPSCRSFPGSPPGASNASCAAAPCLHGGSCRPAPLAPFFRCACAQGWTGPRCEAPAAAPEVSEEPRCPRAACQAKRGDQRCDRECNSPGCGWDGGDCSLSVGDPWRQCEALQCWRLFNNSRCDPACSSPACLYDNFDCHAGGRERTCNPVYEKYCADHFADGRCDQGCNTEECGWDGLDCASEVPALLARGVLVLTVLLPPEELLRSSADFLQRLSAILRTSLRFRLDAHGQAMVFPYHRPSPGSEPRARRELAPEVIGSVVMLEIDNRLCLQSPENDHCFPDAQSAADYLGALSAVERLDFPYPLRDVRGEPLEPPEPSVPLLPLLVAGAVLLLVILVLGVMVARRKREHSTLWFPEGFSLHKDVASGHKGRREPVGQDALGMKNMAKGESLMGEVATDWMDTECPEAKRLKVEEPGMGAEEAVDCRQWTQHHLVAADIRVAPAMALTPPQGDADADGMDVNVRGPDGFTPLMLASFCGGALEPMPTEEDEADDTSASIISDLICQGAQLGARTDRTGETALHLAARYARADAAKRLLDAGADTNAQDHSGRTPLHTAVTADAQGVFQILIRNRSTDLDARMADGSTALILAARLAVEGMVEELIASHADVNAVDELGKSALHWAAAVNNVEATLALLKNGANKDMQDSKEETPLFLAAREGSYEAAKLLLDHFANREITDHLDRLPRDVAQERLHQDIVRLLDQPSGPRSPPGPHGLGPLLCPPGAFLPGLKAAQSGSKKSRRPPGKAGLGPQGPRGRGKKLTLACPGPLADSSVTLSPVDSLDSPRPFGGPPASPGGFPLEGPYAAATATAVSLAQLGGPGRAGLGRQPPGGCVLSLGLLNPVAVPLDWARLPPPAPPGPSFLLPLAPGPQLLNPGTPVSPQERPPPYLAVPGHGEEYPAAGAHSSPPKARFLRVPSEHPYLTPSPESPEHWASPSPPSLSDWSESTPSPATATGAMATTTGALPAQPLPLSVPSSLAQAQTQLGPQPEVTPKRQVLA

[10] = probe aEGFR binding to arrayed compounds – biochemical, biotinylated probe, 635/667 nm fluorescence, primary screen (AID 1097); conditions: small-molecule microarray, higher = more signal;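 also: probe is a biotinylated anti-EGFR antibody binding compounds printed on slides; score combines fluorescence near 667 nm and signal to noise of each spot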
[11] = test system: Plasmodium falciparum Sir2 (PF13_0152, Sir2A); test: Plasmodium falciparum Sir2A binding compounds – biochemical, small-molecule microarray, 635 nm fluorescence, primary screen (AID 1098); conditions: fluorescence 635 nm, higher = more signal;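 also: score merges spot fluorescence intensity with its signal-to-noise ratio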
[12] = probe aDKK1 binding to arrayed compounds – biochemical, biotinylated probe, 635/667 nm fluorescence, primary screen (AID 1099); conditions: small-molecule microarray, higher = more signal;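 also: score merges 667nm spot fluorescence with signal to noise across triplicate slides; reference of the scale not given here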
[13] = probe aCHRDL2 binding to arrayed compounds – biochemical, biotinylated probe, 635/667 nm fluorescence, primary screen (AID 1100); conditions: small-molecule microarray, higher = more signal
[14] = change in splice reporter luminescence, either direction, cell-based, HEK293, spliceosome inhibition project, primary screen (AID 1101); conditions: HEK293 splicing luciferase reporter, 24 h, higher = more signal, called active from +8 up or from −8 down;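 also: HEK293 cells carrying a splicing-competent luciferase reporter gene; test concentration not given here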
[15] = biological target: Fibroblast growth factor 10 (Homo sapiens) (UniProt O15520); test: compounds binding fibroblast growth factor 10 – biochemical, small-molecule microarray, 635 nm fluorescence, primary screen (AID 1102); conditions: FGF10 binding, fluorescence 635 nm, higher = more signal
Chain of Fibroblast growth factor 10 (Homo sapiens) (O15520 whole entry, looked up): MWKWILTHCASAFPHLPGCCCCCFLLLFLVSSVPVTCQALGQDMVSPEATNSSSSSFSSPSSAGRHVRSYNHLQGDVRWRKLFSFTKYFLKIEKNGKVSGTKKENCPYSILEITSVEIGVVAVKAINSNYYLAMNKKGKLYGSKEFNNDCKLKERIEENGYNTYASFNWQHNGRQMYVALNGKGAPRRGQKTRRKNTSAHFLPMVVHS

[16] = test system: glycogen synthase kinase-3 (GSK3A per assay name; protocol says GSK3B); test: compounds binding glycogen synthase kinase-3 – biochemical, small-molecule microarray, 635 nm fluorescence, GSK3A, primary screen (AID 1103); conditions: fluorescence 635 nm, higher = more signal; also: the record names both GSK3A and GSK3B
[17] = biological target: Epidermal growth factor receptor (Homo sapiens) (UniProt P00533); test: compounds binding epidermal growth factor receptor – biochemical, small-molecule microarray, 635 nm fluorescence, primary screen (AID 1104); conditions: EGFR binding, higher = more signal;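 also: score merges 667 nm emission intensity with spot signal to noise over triplicate slides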
Chain of Epidermal growth factor receptor (Homo sapiens) (P00533 whole entry, looked up): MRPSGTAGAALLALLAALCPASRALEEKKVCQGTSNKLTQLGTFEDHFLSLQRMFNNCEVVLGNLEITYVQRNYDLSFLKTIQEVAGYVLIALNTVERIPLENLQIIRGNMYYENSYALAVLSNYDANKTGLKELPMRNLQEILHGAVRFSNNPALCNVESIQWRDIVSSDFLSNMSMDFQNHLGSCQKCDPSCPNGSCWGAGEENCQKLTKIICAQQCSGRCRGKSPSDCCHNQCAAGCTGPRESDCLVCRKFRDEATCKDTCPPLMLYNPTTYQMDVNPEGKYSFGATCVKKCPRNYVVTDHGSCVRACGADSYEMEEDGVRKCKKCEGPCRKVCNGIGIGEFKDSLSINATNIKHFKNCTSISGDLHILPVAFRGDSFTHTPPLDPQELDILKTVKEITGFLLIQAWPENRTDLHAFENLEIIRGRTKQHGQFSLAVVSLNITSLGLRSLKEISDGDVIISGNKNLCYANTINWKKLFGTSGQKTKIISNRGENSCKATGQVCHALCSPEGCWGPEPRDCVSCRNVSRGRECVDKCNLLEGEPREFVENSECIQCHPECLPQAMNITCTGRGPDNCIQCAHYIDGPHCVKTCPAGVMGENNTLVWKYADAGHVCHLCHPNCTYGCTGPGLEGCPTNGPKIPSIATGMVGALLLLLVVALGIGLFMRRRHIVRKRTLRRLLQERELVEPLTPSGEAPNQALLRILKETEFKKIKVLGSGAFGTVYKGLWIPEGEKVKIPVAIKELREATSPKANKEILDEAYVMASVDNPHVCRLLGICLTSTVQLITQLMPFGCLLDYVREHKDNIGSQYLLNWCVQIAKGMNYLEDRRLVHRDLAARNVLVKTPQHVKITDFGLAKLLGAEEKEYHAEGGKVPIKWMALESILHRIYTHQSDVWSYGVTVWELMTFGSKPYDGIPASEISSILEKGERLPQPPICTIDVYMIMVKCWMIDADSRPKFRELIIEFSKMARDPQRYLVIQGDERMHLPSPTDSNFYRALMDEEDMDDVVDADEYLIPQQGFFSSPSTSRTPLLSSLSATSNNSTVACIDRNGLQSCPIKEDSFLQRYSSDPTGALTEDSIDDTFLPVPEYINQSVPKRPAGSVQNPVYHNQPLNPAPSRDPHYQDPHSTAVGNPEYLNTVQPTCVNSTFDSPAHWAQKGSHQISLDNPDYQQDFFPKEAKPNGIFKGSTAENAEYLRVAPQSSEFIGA

[18] = biological target: Follistatin-related protein 3 (Homo sapiens) (UniProt O95633); test: compounds binding follistatin-related protein 3 – biochemical, small-molecule microarray, 635 nm fluorescence, primary screen (AID 1105); conditions: FSTL3 binding, higher = more signal;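 also: score merges emission near 667 nm and signal to noise per printed spot across three slides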
Chain of Follistatin-related protein 3 (Homo sapiens) (O95633 whole entry, looked up): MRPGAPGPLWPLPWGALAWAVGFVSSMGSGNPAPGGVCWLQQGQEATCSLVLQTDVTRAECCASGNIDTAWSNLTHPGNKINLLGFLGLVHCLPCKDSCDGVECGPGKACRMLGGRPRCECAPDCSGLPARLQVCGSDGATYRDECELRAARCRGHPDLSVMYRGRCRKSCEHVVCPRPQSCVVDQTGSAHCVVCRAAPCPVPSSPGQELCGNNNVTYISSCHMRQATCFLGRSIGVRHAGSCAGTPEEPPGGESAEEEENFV

[19] = biological target: Dickkopf-related protein 1 (Homo sapiens) (UniProt O94907); test: small molecules binding DKK1 protein – biochemical, small-molecule microarray, 635 nm fluorescence scan, primary screen (AID 1106); conditions: higher = more signal;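 also: score merges emission near 667 nm with signal to noise over three replicate slides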
Chain of Dickkopf-related protein 1 (Homo sapiens) (O94907 whole entry, looked up): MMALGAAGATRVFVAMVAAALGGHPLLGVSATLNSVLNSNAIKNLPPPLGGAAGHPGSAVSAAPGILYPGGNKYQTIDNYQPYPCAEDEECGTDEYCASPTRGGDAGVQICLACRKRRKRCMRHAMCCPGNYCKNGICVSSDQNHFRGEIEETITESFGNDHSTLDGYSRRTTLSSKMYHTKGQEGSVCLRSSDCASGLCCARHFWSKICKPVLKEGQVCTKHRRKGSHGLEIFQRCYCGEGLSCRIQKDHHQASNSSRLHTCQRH

[20] = test system: Inhibin beta A chain (activin A); test: small molecules binding activin A – biochemical, small-molecule microarray, 635 nm fluorescence scan, primary screen (AID 1107); conditions: INHBA, higher = more signal;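 also: mouse activin A protein probed at 4.33 µg/mL on printed slides; score merges bound-protein fluorescence near 667 nm with spot signal-to-noise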

Compound	composite z-score [1]	z-score [2]	z-score [3]	z-score [4]	composite z-score [5]	z-score [6]	composite z-score [7]	composite z-score [8]	composite z-score [9]	composite z-score [10]	composite z-score [11]	composite z-score [12]	composite z-score [13]	z-score [14]	composite z-score [15]	composite z-score [16]	composite z-score [17]	composite z-score [18]	composite z-score [19]	composite z-score [20]
CN(C)C(=O)[C@]1(Cc2ccccc2)N=C(c2ccc(OCCCO)cc2)O[C@@H]1c1ccccc1CN=[N+]=[N-]	1.53	-1.8 (inactive)	-0.531 (inactive)	-0.293 (inactive)	3.15	0.702 (inactive)	-0.0153	0.605	1.07	0.0176	0.978	0.143	0.591	-0.741 (inactive)	1.23	1.33	0.0699	0.741	-0.124	0.406
O=C(NCC(O)CO)[C@@]1(CCS(=O)(=O)c2ccccc2)N=C(c2ccc(OCCCO)cc2)O[C@H]1c1ccccc1 (stereo not given in full)	0.845	-0.717 (inactive)	-0.908 (inactive)	-0.163 (inactive)	3.56	-0.328 (inactive)	0.471	-0.562	-0.196	0.144	1.11	1.27	0.985	-0.809 (inactive)	0.303	0.235	-0.928	-0.555	-1.1	0.801
C=C(COC)C(=O)CC[C@H](OC(=O)c1cccnc1)c1ccc(OCCO)cc1	1.52	-0.191 (inactive)	-1.48 (inactive)	0.535 (inactive)	1.48	0.105 (inactive)	-0.155	1.22	0.78	-0.113	0.745	-0.163	-0.139	-0.319 (inactive)	1.08	0.538	0.163	1.03	0.624	0.472
Cc1ccc(S[C@]2(C(=O)NC3CC3)CC(=O)N(C(C)C)[C@@H]2c2ccc(CO)cc2I)cc1	1.27	-0.812 (inactive)	-2.43 (inactive)	-0.2 (inactive)	2.83	-1.34 (inactive)	-0.0865	-0.294	0.624	-0.196	1.37	-0.299	0.812	-1.89 (inactive)	0.377	-0.122	-0.638	0.101	-1.37	0.318
CC(C)NC(=O)[C@@]1(C)c2ccccc2C(=O)N(Cc2ccccc2)[C@H]1c1ccc(CO)cc1	1.53	-1.46 (inactive)	0.138 (inactive)	-0.932 (inactive)	3.22	1.11 (inactive)	-0.13	-0.644	-0.554	-0.0035	1.7	-0.152	0.424	-0.44 (inactive)	-1.2	-0.0543	-0.921	-0.394	-0.0744	-1.14
COc1ccc([Si](C)(C)[C@H]2[C@H](CC(=O)N3Cc4ccccc4C[C@H]3CO)O[C@@]3(C(=O)N(C)c4ccccc43)[C@@H]2C)cc1	1.53	-1.52 (inactive)	-2.06 (inactive)	-0.0615 (inactive)	2.13	0.456 (inactive)	0.173	1.91	1.08	-0.0839	1.52	-0.127	-0.431	-2.06 (inactive)	0.891	1.29	1.01	1.4	1.53	1.58
CN(C)CCCC[C@@H]1NC(=O)[C@@H]2C[C@H](C(=O)NCCCCCN)[C@H](c3cccc(OCCO)c3)N2C1=O	1.32	-5.45 (inactive)	-3.9 (inactive)	-0.962 (inactive)	1.96	2.65 (inactive)	-0.0592	1.17	1.04	-0.0943	0.789	-0.0024	-0.21	-1.66 (inactive)	0.824	1.16	0.428	0.567	0.565	-0.401
CC(C)C(CO)N1C(=O)[C@@H]2C3C(=O)OCCC/C=C\[C@H]3OC23C=CCN(Cc2ccccc2)C(=O)[C@@H]13 (stereo not given in full)	-0.928	-0.43 (inactive)	-0.912 (inactive)	-0.542 (inactive)	1.18	1.3 (inactive)	-0.0598	-0.989	-0.0928	-0.148	1.38	-0.0827	0.554	-0.0848 (inactive)	0.0565	-0.54	-1.01	-0.794	-0.551	0.111
C=CCC(OC(C)=O)[C@@H]1[C@@H](N(Cc2cc3ccccc3o2)C(=O)c2cccc3ccccc23)c2cc(OCCCO)ccc2N1C(=O)c1ccc2ccccc2n1 (stereo not given in full)	0.109	0.472 (inactive)	-0.8 (inactive)	0.12 (inactive)	0.588	1.06 (inactive)	-0.0285	0.728	-0.127	-0.182	-0.408	0.749	0.317	-0.73 (inactive)	0.169	0.0025	0.3	-0.0659	0.121	1.1
OCCCC1=CC(c2ccc(CN3CCCC3)cc2)N(Cc2cccc(OC(F)(F)F)c2)CC1 (stereo not given)	-0.688	-2.01 (inactive)	-14.9 (active)	-2.62 (inactive)	0.203	-0.987 (inactive)	0.0029	0.123	-0.752	-0.181	0.203	-0.0082	0.983	-1.35 (inactive)	-0.327	-0.517	0.297	0.0596	0.0657	1.65
C=CCNC(=O)[C@H]1[C@@H]2C(=O)O[C@@H](c3ccccc3)[C@@H](c3ccccc3)N2[C@@H](c2ccccc2OCCO)[C@]12C(=O)N(C(=O)OCCOC)c1ccc(C#Cc3ccc(OC)cc3)cc12	1.55	2.2 (inactive)	0.823 (inactive)	6.52 (inactive)	2.94	0.769 (inactive)	-0.0998	0.173	0.647	-0.092	0.801	0.256	0.581	0.522 (inactive)	0.654	1.06	0.301	0.0527	-0.163	0.032
COCCOC(=O)N1C(=O)[C@@]2(c3ccccc31)[C@H](c1ccc(O)cc1)N1[C@H](c3ccccc3)[C@H](c3ccccc3)OC(=O)[C@H]1[C@@H]2C(=O)N1CCCCCCC1	1.55	-0.322 (inactive)	0.621 (inactive)	0.929 (inactive)	3.9	0.178 (inactive)	1.76	1.98	1.02	1.26	1.81	2.94	1.68	-0.682 (inactive)	1.39	1.37	1.76	1.69	2.31	1.96
[N-]=[N+]=NCc1ccccc1[C@@H]1OC(c2ccc(OCCCO)cc2)=N[C@]1(Cc1ccccc1N=[N+]=[N-])C(=O)O	1.48	-0.282 (inactive)	-1.64 (inactive)	-0.794 (inactive)	3.13	-0.0956 (inactive)	0.515	-0.0626	1.11	0.439	1.45	1.35	1.11	-1.48 (inactive)	1.15	1.26	0.268	1.03	-0.075	0.848
CCCNC(=O)[C@@]1(c2ccc([N+](=O)[O-])cc2)CC(=O)N(C(C)C)[C@@H]1c1ccc(CO)cc1	-0.854	-0.836 (inactive)	-1 (inactive)	-0.594 (inactive)	1.41	0.353 (inactive)	-0.268	-1.27	-0.124	-0.278	0.928	-0.0525	0.985	-0.27 (inactive)	-0.853	-0.664	-1.52	-0.546	-0.695	-0.251
COc1cc(CO)cc(I)c1O[C@H]1C=C(C(=O)NCCO)C[C@@H]2O[C@H]12	1.56	0.111 (inactive)	-6.47 (inactive)	-1.42 (inactive)	2.63	-0.0097 (inactive)	0.17	2.32	1.07	0.0018	0.6	0.298	0.0558	1 (inactive)	1.77	1.33	0.989	1.45	1.34	0.643
C=C(COC)C(=O)CC[C@@H](OC(C)=O)c1ccccc1OCCO	1.34	-1.89 (inactive)	-3.27 (inactive)	-1.51 (inactive)	1.76	0.732 (inactive)	-0.117	1.11	0.784	-0.0382	1.29	-0.232	0.313	1.34 (inactive)	1.53	-0.0163	-0.0143	0.209	-0.306	1.38
O=C(NC1CC1)[C@@H]1c2ccccc2C(=O)N(Cc2cc(C(F)(F)F)cc(C(F)(F)F)c2)[C@H]1c1ccc(CO)cc1	1.43	-0.523 (inactive)	-1.38 (inactive)	-0.108 (inactive)	2.92	-0.275 (inactive)	-0.508	0.76	0.491	-0.399	0.965	-0.534	-0.47	-0.261 (inactive)	0.105	-0.436	-0.675	0.075	-0.835	-0.547
COc1cc(C(O)C2C=CC3C(=O)N(c4ccccc4)C(=O)C3N2Nc2ccccc2)cc(OC)c1OC (stereo not given)	1.54	-0.722 (inactive)	0.82 (inactive)	-0.205 (inactive)	3.71	-0.651 (inactive)	0.228	-0.124	1.03	0.0473	1.27	1.03	1.13	1.28 (inactive)	1.25	1.31	-0.304	1.07	-0.586	0.484
CCCC=C(CCC)[C@@H](NC(=O)c1ccc(C(F)(F)F)cc1)c1ccc(C(F)(F)F)cc1	1.41	1.13 (inactive)	1.17 (inactive)	1.23 (inactive)	3.26	-0.35 (inactive)	0.315	-0.0005	1.11	0.208	0.654	0.73	1.09	-3.17 (inactive)	0.793	1.13	-0.254	0.468	-0.906	0.932
C=C(C)[C@@H]1CC=C(C(O)C2C=CC3C(=O)N(C)C(=O)C3N2Nc2ccc([N+](=O)[O-])cc2[N+](=O)[O-])CC1 (stereo not given in full)	1.32	0.513 (inactive)	1.79 (inactive)	0.966 (inactive)	3.52	-0.476 (inactive)	0.519	0.263	1.07	0.358	0.626	0.989	1.05	1.86 (inactive)	0.85	1.28	0.963	1.04	0.0615	1.35
